Over roughly 33,000 sequences, “E-score (-0.5 to 0.5)” has its median near -0.04; the highest 2% begin near 0.36. The list comes from a sample in which the highest values are over-represented; it also holds similar and randomly drawn sequences.
The sequences below were run against T1, Hmlalpha2 (UniProt P0CY09) (assay: PBM E-score (8-mer binding enrichment) (E-score (-0.5 to 0.5)); higher = stronger / more preferred TF binding). Conditions: protein concentration: 200 nM; construct: GST-full length.
T1 sequence: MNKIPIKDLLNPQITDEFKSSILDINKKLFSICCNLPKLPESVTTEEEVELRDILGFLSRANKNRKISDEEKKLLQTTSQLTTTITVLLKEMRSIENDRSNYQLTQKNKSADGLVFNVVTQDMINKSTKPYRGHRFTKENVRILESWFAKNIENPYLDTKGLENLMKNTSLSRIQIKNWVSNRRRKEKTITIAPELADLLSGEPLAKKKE
Summary of the method: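 Universal all-10-mer Agilent arrays, fresh or stripped once, were converted to double-stranded form by primer extension. GST-tagged yeast transcription factors from PURExpress in vitro transcription/translation, full-length or DNA-binding domain only, were applied at about 100-200 nM and detected with fluorescent anti-GST. After masliner normalisation, the Universal PBM Analysis Suite scored each ungapped eight-base word together with its reverse complement by E-score.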

Point of comparison: AGGTAAGC, “PBM E-score” value -0.198. Against it:
- CTATACAC — higher, 0.213
- ATATACAT — higher, 0.435
- ATATACAG — higher, 0.131
- GTATACAA — higher, 0.291
- ATATATAC — higher, 0.345
- AAGGTAAC — higher, 0.0918
- CACGCCCC — higher, 0.0158
- ACTTGAGG — lower, -0.203
- AATGTGTG — higher, 0.0802
- GATGTGCA — higher, -0.091
- GATGTGTA — higher, 0.38
- CATGTGTA — higher, 0.427
- GATGTGGA — higher, -0.0421
- CATGTGGA — higher, 0.144
- AATGTGTA — higher, 0.371
- CATGTGTC — higher, 0.152
- AATGTGTC — higher, 0.0899
- AACAAGGC — higher, 0.219
- CATCAAGC — higher, -0.116
- ACCCTAAT — higher, -0.101
- CCTAATCA — higher, 0.0766
- GTGTGAGA — higher, 0.0378
- AAAACAGA — higher, 0.137
- ATAAAAAG — higher, 0.19
- GGGTAACA — higher, 0.17
- CTGTAACA — higher, 0.223
- ATGTAACA — higher, 0.454
- AAGTAACA — higher, 0.245
- GCGTAACA — higher, 0.29
- GTGTAACA — higher, 0.411
- AGGAGTGG — higher, -0.145
- ACCCGAGA — lower, -0.255
- AGTCTGCG — higher, -0.0616
- ACCAGAAT — higher, 0.0511
- CTACAACA — higher, 0.283
- TCACACCA — higher, -0.0124
- GCACAACA — higher, 0.187
- GTACAACA — higher, 0.395
- CCACACCA — higher, 0.0331
- CCACAACA — higher, 0.0233
- AAACAACA — higher, 0.367
- AAACAACT — higher, 0.0928
- ATACAACA — higher, 0.355
- ACACAACA — higher, 0.381
- AAACAACC — higher, 0.168
- ACACACCA — higher, 0.369
- GTGCTCAA — higher, 0.197
- ATCTGGGG — lower, -0.267
- CGCTTACA — higher, 0.287
- AAGTTCCG — higher, -0.0355
- AAGCGGGG — higher, -0.0783
- AGCTCCCA — higher, -0.128
- AATGCTCG — higher, 0.0169
- TGAAAGAA — higher, 0.129
- AAAGCACA — higher, 0.123
- AAGTATCT — higher, 0.0958
- ACACAACT — higher, 0.317
- ACACAGCG — higher, 0.424
- ACACAACG — higher, 0.377
- ACACAGCA — higher, 0.358
- ACACAACC — higher, 0.305
- ACACAGCC — higher, 0.317
- GAGGAAGC — lower, -0.231
- AAGAGATG — higher, -0.0147
- TAAACTTA — higher, 0.228
- CGAAGATA — higher, -0.04
- ACAGTCTG — higher, -0.159
- ACACATCA — higher, 0.183
- GACATATA — higher, 0.163
- TACATAAA — higher, 0.369
- AACATAAA — higher, 0.28
- AACATACG — higher, 0.363
- CACATAAA — higher, 0.259
- TACATATA — higher, 0.374
- GACATACA — higher, 0.315
- CACATACA — higher, 0.33
- TACATACA — higher, 0.443
- AACATACA — higher, 0.368
- AACATACT — higher, 0.255
- CACATATA — higher, 0.311
- ACTACGCT — higher, 0.106
- ACTGCTCA — higher, 0.0532
- GAAGATAA — higher, 0.242
- AAAGGGAC — lower, -0.2
- GCAATCTA — higher, 0.119
- ATCTTCTA — higher, -0.0325
- TACATAGA — higher, 0.427
- GACATAGA — higher, 0.145
- CACATAGA — higher, 0.0951
- AGTTAACT — higher, 0.129
- AGTTATAA — higher, 0.172
- CGTTATAA — higher, 0.222
- GGTTAAAA — higher, 0.28
- TGTTAAAA — higher, 0.43
- AGTTAACG — higher, 0.248
- TGCTAACA — higher, 0.245
- TGTTATAA — higher, 0.399
- CGTTAACA — higher, 0.34
- AGTTAACA — higher, 0.392
- TGTTAACA — higher, 0.426
- CGTTAAAA — higher, 0.272
- AGCTGGAC — higher, -0.0393
- AAGGCCAC — higher, -0.186
- CGGGCAAC — lower, -0.261
- ATAGATTA — higher, 0.151
- AAAAAGGA — higher, -0.00436
- GTGGCTGA — lower, -0.248
- CCATGCGG — higher, -0.12
- GAGGAGAA — higher, -0.191
- GGTTAACA — higher, 0.412
- GGTTAAGA — higher, 0.148
- GGTTAACC — higher, -0.142
- CGCCAGAG — lower, -0.305
- GATGGTCC — higher, -0.0351
- CCCGGTGA — lower, -0.242
- CCTACATA — higher, 0.13
- ACTACAGG — higher, 0.133
- ACTACATG — higher, 0.43
- ACGACATC — higher, 0.0415
- ACTACATA — higher, 0.378
- ACTACATC — higher, 0.275
- GCTACATA — higher, 0.255
- ACGACATA — higher, 0.134
- ACGACATG — higher, 0.382
- CCGTTGTC — higher, 0.0589
- ACCCTGCA — higher, 0.0038
- CGATTGCG — higher, -0.0285
- AGTACATC — higher, 0.233
- AGTACAAG — higher, 0.267
- AGTACATA — higher, 0.401
- GGTACATA — higher, 0.141
- AGTACATG — higher, 0.415
- CGTACATA — higher, 0.363
- CTGCCATC — lower, -0.239
- CCTCCCCA — lower, -0.233
- CCGGCAGC — lower, -0.36
- AGCAATCG — higher, 0.108
- TATCAAAA — higher, 0.173
- CAGGCCCA — higher, -0.135
- CTATTCGC — higher, -0.117
- TCCGCCGA — higher, -0.0873
- CACACGCA — higher, 0.19
- ATCACGCG — higher, 0.144
- AACACGCT — higher, 0.387
- AACACGCC — higher, 0.359
- AACACGCA — higher, 0.412
- AACACGCG — higher, 0.406
- ACCACGCT — higher, -0.134
- AGCACGCA — higher, 0.0284
- GACACGCA — higher, 0.301
- AGCACGCT — higher, 0.00597
- CACACGCG — higher, 0.264
- TACACGCA — higher, 0.442
- ATGTCTTG — higher, 0.0125
- CACGCGGA — higher, 0.109
- AGATCCTA — higher, -0.165
- ACGGGACT — higher, -0.101
- CGAGCATA — lower, -0.325
- CCCTAACG — higher, -0.0128
- ATACTATG — higher, 0.0473
- GAAGCTCC — lower, -0.218
- ACTTCTTC — higher, 0.0141
- ACTTTACT — higher, 0.109
- ATTTTACA — higher, 0.41
- ACTTTACC — higher, 0.151
- ACTTTACA — higher, 0.429
- ATTTTACG — higher, 0.31
- CTTTTACC — higher, 0.139
- CTTTTACA — higher, 0.453
- GCTTTAAA — higher, 0.095
- GCTTTACA — higher, 0.405
- ATTTTACC — higher, 0.188
- CTTTTATA — higher, 0.0262
- GCTTTACC — higher, 0.21

From the supplement of paper PMC3334620
